KCC2 mod = modulators of human KCC2 chloride dependent transport; B-score of Tl+ flux slope (higher = more flux/activation; lower = inhibition) at 10 µM; AID 1456; KCC2 cells, thallium flux FluoZin-2 fluorescence; Q9H2X9; 190,000 compounds, 2.2% hits;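 active = thallium flux slope and its plate-corrected score both differing from the plate sample mean at a set confidence after two filtering rounds, in either direction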;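 also: slope of fluorescence scaled to starting intensity during 10 to 20 s after thallium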
Target sequence (Q9H2X9 whole entry, looked up): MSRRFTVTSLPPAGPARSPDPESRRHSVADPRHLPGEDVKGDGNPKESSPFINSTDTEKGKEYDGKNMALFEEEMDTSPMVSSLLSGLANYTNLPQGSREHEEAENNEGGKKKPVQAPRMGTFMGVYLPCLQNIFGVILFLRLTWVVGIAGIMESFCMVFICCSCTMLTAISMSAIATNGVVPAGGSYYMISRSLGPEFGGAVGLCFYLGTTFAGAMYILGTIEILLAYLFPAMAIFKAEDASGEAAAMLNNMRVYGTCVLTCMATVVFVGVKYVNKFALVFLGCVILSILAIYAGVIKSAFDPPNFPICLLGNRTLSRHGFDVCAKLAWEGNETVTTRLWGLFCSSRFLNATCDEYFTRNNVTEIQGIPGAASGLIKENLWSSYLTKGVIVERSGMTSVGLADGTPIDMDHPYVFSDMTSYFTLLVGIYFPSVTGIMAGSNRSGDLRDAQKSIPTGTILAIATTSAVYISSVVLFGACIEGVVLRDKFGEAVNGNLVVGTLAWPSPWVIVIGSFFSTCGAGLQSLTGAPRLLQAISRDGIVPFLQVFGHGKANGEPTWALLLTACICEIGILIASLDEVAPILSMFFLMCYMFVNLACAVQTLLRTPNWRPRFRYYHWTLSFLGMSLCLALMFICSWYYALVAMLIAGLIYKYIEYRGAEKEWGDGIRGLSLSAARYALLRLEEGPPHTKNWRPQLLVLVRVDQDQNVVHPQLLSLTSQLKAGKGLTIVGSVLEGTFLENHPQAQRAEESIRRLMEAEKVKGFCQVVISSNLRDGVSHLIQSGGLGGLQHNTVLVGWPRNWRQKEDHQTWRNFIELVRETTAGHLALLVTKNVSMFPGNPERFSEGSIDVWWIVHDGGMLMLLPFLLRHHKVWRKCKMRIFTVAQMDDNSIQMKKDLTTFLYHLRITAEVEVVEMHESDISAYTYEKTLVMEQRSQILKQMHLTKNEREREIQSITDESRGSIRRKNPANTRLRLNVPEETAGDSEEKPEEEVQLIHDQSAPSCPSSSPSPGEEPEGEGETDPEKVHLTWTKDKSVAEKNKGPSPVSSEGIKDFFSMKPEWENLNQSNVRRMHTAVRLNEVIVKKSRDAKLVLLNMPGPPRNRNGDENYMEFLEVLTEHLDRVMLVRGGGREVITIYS
PGE2 EP2 inh = EP2 receptor (human) inhibition; P43116; C6 glioma cells expressing human EP2, cAMP TR-FRET; cells stimulated with saturating PGE2; inhibition, % at 25 µM; 260,000 compounds, 0.52% hits; AID 1422;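 active = percent inhibition above 40 after rounding to a whole number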;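 also: rat C6 glioma host cells with rolipram phosphodiesterase inhibitor present; the protocol text gives 20 µM as final concentration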
EP2 modulator = modulates human prostaglandin E2 receptor EP2 signaling | P43116 | EP2-expressing cells, cAMP HTRF FRET, PGE2 co-stimulation | induction, % at 25 µM | 260,000 compounds, 0.83% hits | AID 940;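 active = compounds whose cAMP rise, as percent of the full-agonist control response, exceeds 60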;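 also: rat C6 glioma line stably carrying human EP2 under a CMV promoter; the protocol text gives 20 µM as final concentration; 100% = response of wells given 1 µM PGE2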
S1P3 antag = blocks the human S1P3 receptor. Q99500. CHO S1P3 NFAT-BLA reporter, FRET fluorescence, antagonist mode. inhibition, % at 4.98 µM. 170,000 compounds, 0.27% hits. AID 485;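 active = inhibition above the plate cutoff, the mean inhibition of test wells on that plate plus 3 SD, cut at about 28% in these data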;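 also: cells challenged with S1P at its EC80 of 0.8 µM; blue over green emission ratio from cleaved BLA substrate after 4 h stimulation; 0% = S1P-stimulated wells and 100% = unstimulated DMSO-only wells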
KCC2 sec1 = KCC2 (human) modulation, secondary assay | shares compounds with KCC2 mod | HEK293-KCC2, thallium flux, FluoZin2 fluorescence; hits give high values | normalised thallium flux (F/F0 slope) at 10 µM | 3,700 compounds, 15% hits;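 active = thallium flux slope above the same plate's solvent-only control mean plus 3 SD; inconclusive = the two replicate wells disagree; inactive = no significant difference from solvent-only control wells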
KCC2 bumet counter = bumetanide-insensitive thallium flux in KCC2 cells with ouabain, counter-screen | shares compounds with KCC2 mod | HEK293-KCC2 + bumetanide/ouabain, thallium flux FluoZin2; hits give high values | normalized thallium flux at 10 µM | 3,700 compounds, 49% hits;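 active = thallium entry rate above the same plate's blocked-transporter control wells by more than 3 SD; inconclusive = the two repeat wells disagree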;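 also: raw slope of fluorescence over initial fluorescence between 10 and 20 s after thallium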
KCC2 sec2 = KCC2 (human) modulation, second secondary assay; shares compounds with KCC2 mod; HEK293-KCC2, thallium flux FluoZin2 fluorescence; actives lie on both sides; F/F0 rise rate, 10–20 s post-thallium; 3,700 compounds, 23% hits; normalized thallium flux at 10 µM;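 active = thallium flux slope more than 3 SD above or below the plate's solvent-only control mean, mostly below; inconclusive = the two repeat wells disagreed; inactive = no significant shift from solvent-only controls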;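 also: raw slope with 0.1% DMSO as baseline and bumetanide as block control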
HEK293 Tl flux = acts in parental HEK cells, KCC2 counter-screen; shares compounds with KCC2 mod; HEK293 parental cells, thallium flux FluoZin2, ouabain; baseline-ratio fluorescence slope, 10–20 s after thallium; thallium flux rate (normalised fluorescence) at 10 µM; 3,700 compounds, 46% hits;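 active = thallium flux rate significantly above the same plate's solvent-only control wells, beyond their mean plus 3 SD; inconclusive = the two replicate wells gave conflicting results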
KCC2 ouabain = modulates human KCC2 on retest with ouabain. shares compounds with KCC2 mod. HEK293-KCC2, thallium flux FluoZin2 fluorescence; bidirectional: low = inhibitor, high = activator. raw Tl+ flux slope (below DMSO = inhibition, above = activation) at 10 µM. 3,700 compounds, 48% hits;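 active = thallium flux slope beyond 3 SD from same-plate DMSO control mean in most replicates, usually higher, sometimes lower; inconclusive = repeat tests gave conflicting results; inactive = no significant difference from controls in most replicates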;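 also: slope of initial-normalized fluorescence between seconds 10 and 20 after thallium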
HEK293 Tl flux2 = acts in parental HEK cells, second KCC2 counter-screen. 3,700 compounds, 33% hits. HEK293 parental, thallium flux FluoZin-2 fluorescence slope. thallium flux slope at 10 µM. AID 1718. shares compounds with KCC2 mod;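 active = thallium flux slope above the same plate's solvent-control mean plus 3 SD in both duplicate wells; inconclusive = duplicate wells that disagreed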;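 also: run without ouabain in cells lacking the KCC2 cotransporter; slope of fluorescence scaled to its starting value between 10 and 20 s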
Active calls of the source: *; ? = inconclusive; / = not tested or not shown. In the library only some 3.1% were active in any assay of this set; here they are far more common.

SMILES	KCC2 mod	PGE2 EP2 inh	EP2 modulator	S1P3 antag	KCC2 sec1	KCC2 bumet counter	KCC2 sec2	HEK293 Tl flux	KCC2 ouabain	HEK293 Tl flux2
CCOc1ccc(Nc2n[nH]c(=S)s2)cc1	-5.3*	6	14	-1	?	0.0053	0.02*	0.0083	?	0.011
Cc1cccc(C(=O)N/N=C/c2cc(Br)c(Br)o2)c1	0.061	14	-30	-7	0.009	0.017*	0.033	0.0091*	?	0.0094
CC(C)C(=O)N1CCC(c2nc(-c3ccc(N(C)C)cc3)no2)CC1	/	6	-30	/	/	/	/	/	/	/
CN(C)c1ccc(/C=N/NC(=O)c2ccccc2O)o1	5.1*	18	15	-4	0.01	?	0.033	0.011*	0.02	0.012
Cc1ccc(CCc2nnc(SCC(=O)Nc3cc(Cl)ccc3Cl)n2-c2ccccc2)o1	-4.7*	5	20	-11	0.0083	0.005	0.031	0.0064	0.026	0.0095
CC(=O)c1cccc(Nc2nc(-c3cccc([N+](=O)[O-])c3)cs2)c1	/	4	11	/	/	/	/	/	/	/
S=c1[nH]nc(-c2ccccn2)n1/N=C/c1ccc(-c2ccccc2Br)o1	84*	26	26	0	0.006	0.14*	0.17*	0.14*	0.14*	0.15*
COc1cc(/C=C2\SC(=S)N(NS(=O)(=O)c3ccc(C)cc3)C2=O)ccc1O	-4.9*	41*	-51	2	0.0059	-0.0052*	0.018*	0.0044*	0.0057*	?
S=C(NCc1ccco1)N/N=C/c1ccccc1Cl	7.3*	4	3	-9	0.0089	0.018*	0.031	0.0095*	0.034*	?
CCn1c2ccc(C)cc2c2nnc(NN)nc21	-6.9*	1	11	8	0.01	?	0.034	0.0075	0.023	0.011
COCCNC(=S)NC(=O)c1ccc(C(C)(C)C)cc1	8.4*	10	11	3	0.0097	0.025*	0.03	?	0.019	0.011
O=C(NNC(=S)NC1CCCCC1)c1sc2ccccc2c1Cl	1.9	0	-69	5	/	/	/	/	/	/
COc1ccc(CCNC(=S)NC(=O)c2cccc(Cl)c2)cc1OC	4.5*	1	-41	-11	0.01	0.032*	0.032	0.012*	0.026	?
c1ccc(C2Oc3ccccc3C3CC(c4cccs4)=NN32)cc1 (configuration not stated)	9.3*	6	16	-9	0.01	0.046*	0.037	0.06*	0.055*	0.02*
COc1ccc2c(c1)C(=O)[C@@H](O)[C@H](c1ccc(OC)c(Br)c1)O2	6*	11	4	-8	0.0084	0.014*	0.031	0.02*	?	0.011
O=C(c1cc(-c2cccs2)on1)N1CCC[C@H]1[C@H](O)c1nccs1	/	/	-11	/	/	/	/	/	/	/
CCN1CCN(c2ccc(NC(=O)c3ccc(OC)c(OC)c3)cc2Cl)CC1	/	11	-59	/	/	/	/	/	/	/
O=c1cc(-c2ccccc2)nc2cc(-c3ccco3)[nH]n12	3.9*	8	-18	14	?	0.014*	0.032	0.011*	?	0.0098
CSc1ncc(Cl)c(C(=O)C(C#N)c2nc3c(C)cc(C)cc3c(=O)[nH]2)n1 (configuration not stated)	5*	11	-16	24	0.007	0.019*	0.034	0.016*	?	0.015*
COc1ccc(Cl)cc1NC(=O)c1c(-c2ccccc2)noc1C	1.7	7	16	17	/	/	/	/	/	/
CCOC(=O)c1c(NC(=O)CSc2nnc(C)s2)sc2c1CCCCC2	0.0072	6	43	/	/	/	/	/	/	/
COc1ccc2c(c1)cc(C)c1nn(CC(=O)NCc3cccs3)c(=O)n12	/	7	-18	/	/	/	/	/	/	/
CCN1CCCC1CN(Cc1ccccn1)Cc1ccccc1O (configuration not stated)	/	-1	-24	/	/	/	/	/	/	/
CC(C)NC(=S)N/N=C/c1sc(N2CCCCC2)nc1-c1cccs1	3.1*	1	14	-16	0.011	0.011*	0.034	0.0099*	0.025	0.01
O=C(c1cc([N+](=O)[O-])ccc1N1CCCCC1)N1CCc2ccccc21	-1.5	24	32	8	/	/	/	/	/	/
SMILES	KCC2 mod	PGE2 EP2 inh	EP2 modulator	S1P3 antag	KCC2 sec1	KCC2 bumet counter	KCC2 sec2	HEK293 Tl flux	KCC2 ouabain	HEK293 Tl flux2
CCc1cc2cc3c(cc2nc1SCC(=O)Nc1ccc(N2CCOCC2)cc1)OCO3	/	8	4	/	/	/	/	/	/	/
CCc1ccc(-n2c(=O)c3c(C)c(C(=O)N(C)C)sc3n(CC(=O)NCc3ccco3)c2=O)cc1	3.8*	5	30	/	0.016	0.0046	0.03	0.0076	0.017	0.01
N#CC(c1ccccc1)c1ccc2c(C(F)(F)F)cc(C(F)(F)F)nc2n1 (configuration not stated)	1.7	22	2	/	/	/	/	/	/	/
CC(C)c1nc(SCC(=O)N2CCOCC2)c2ccccc2n1	/	10	23	/	/	/	/	/	/	/
Cc1ccsc1/C=N/n1c(-c2ccccc2)n[nH]c1=S	9.8*	7	33	-15	0.014*	0.039*	0.036	0.015*	?	0.013*
O=C(NC(=S)NCc1ccco1)c1ccccc1	19*	9	-26	5	?	0.036*	0.035	0.015*	0.028	0.013*
COc1ccc(N/C(N)=N/c2nc(CSc3ccc(C)cc3)cc(=O)[nH]2)cc1	/	4	16	24	0.015	0.004	0.031	0.0076	0.015	0.011
Nc1nc(-c2ccccn2)nc(N)c1Cc1c(F)cccc1Cl	0.22	5	-33	-7	/	/	/	/	/	/
COc1ccc(C2(NC(=O)c3cccc4nccnc34)CCCC2)cc1	/	6	-34	/	/	/	/	/	/	/
CC(=O)Nc1ccccc1N1CCCCC1	/	18	10	/	/	/	/	/	/	/
O=C(Cn1nc2ccccc2n1)N/N=C/c1cc(Cl)cc([N+](=O)[O-])c1O	-5.3*	-2	-17	-6	0.0071	?	0.025*	0.0071	?	0.011
CCC(C)NC(=O)CSc1nc(-c2cccs2)cc(C(F)(F)F)n1 (configuration not stated)	2.9*	17	-97	/	0.0058	0.0044	0.03	0.0074	0.019	0.01
CCc1nc(N)c(C#N)c(-c2ccc(OC)cc2)c1C	/	10	-22	/	/	/	/	/	/	/
